Screens deposited in PubChem BioAssay by National Center for Advancing Translational Sciences (NCATS).
D1 agonist = Allosteric Agonists of the Human D1 Dopamine Receptor: qHTS | D(1A) dopamine receptor (Homo sapiens), P21728 | HEK293 T-REx D1 cells, calcium flux, agonist mode | activation, % at 2 µM | actives 1% (n = 360,000) | AID 504660, 2011; in the data active means activation above about 30%; further: 0% is about no effect
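Inducible HEK293 T-REx D1 cells, force-coupled to calcium signalling, were plated at 4000 cells/well with tetracycline and held overnight at 30 C. After no-wash calcium dye loading, compound-evoked calcium rise over 180 s flagged agonists.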
D3 antag = qHTS of D3 Dopamine Receptor Antagonist: qHTS. D(3) dopamine receptor (Homo sapiens), P35462. D3R cells, DiscoveRx beta-arrestin luminescence, antagonist mode; stronger effect = lower value. max response, negative = inhibition, %. actives 2.5% (n = 360,000); in the data active means max response below about -50%; inconclusive means no clear call, values can overlap the other calls; further: on the % scale 0 is the no-effect control and ±100 the full control effect
Target sequence (P35462 whole entry, looked up): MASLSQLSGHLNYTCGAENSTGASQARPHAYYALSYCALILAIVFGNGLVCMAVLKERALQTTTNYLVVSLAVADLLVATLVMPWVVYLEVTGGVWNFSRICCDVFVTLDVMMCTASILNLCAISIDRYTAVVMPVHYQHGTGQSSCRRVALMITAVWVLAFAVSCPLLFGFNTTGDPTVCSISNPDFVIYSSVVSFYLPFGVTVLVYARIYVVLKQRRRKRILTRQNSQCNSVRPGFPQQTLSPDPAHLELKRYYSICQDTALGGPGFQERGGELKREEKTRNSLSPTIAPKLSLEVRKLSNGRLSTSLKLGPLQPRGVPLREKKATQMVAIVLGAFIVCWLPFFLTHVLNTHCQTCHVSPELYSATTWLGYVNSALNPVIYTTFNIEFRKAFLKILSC
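Cells expressing the human receptor were seeded at 1500 cells/well, incubated overnight at 37 degrees C in 5% CO2, then exposed to library compounds with dopamine controls for 90 minutes at 37 degrees C before luminescent detection.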
D1 antag = Antagonist of Human D 1 Dopamine Receptor: qHTS | HEK293 TREx D1 cells, calcium flux, dopamine EC80; stronger effect = lower value | actives 3.2% (n = 360,000) | AID 504652, 2011 | activity change, negative = inhibition, % at 10 µM | D(1A) dopamine receptor (Homo sapiens), P21728; in the data active means activity change below about -30%; further: on the % scale 0 is the no-effect control and ±100 the full control effect
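Tetracycline-induced HEK293 T-REx cells with force-coupled D1 receptor were loaded with a no-wash calcium dye. Compound was added after a 10 s baseline and read kinetically for 180 s; EC80 dopamine was then added and calcium flux followed another 180 s.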
D3 ag = qHTS of D3 Dopamine Receptor Agonist: qHTS. D3R DiscoveRx beta-arrestin cells, luminescence, 90 min. max activation, %. actives 0.58% (n = 410,000). AID 652048, 2013; in the data active means max activation above about 30%; further: 0% is about no effect
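Cells at 1500/well, incubated overnight, then treated with pinned compounds (dopamine as control) for 90 min at 37 degrees C. DiscoveRx reagent added for 30 - 60 minutes at room temperature; luminescence read.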
D1 potentiator = Potentiators of Human D1 Dopamine Receptor: qHTS; D(1A) dopamine receptor (Homo sapiens), P21728; potentiation, % at 10 µM; AID 504651, 2011; HEK293 TREx D1 cells, calcium flux, dopamine EC20 potentiation; actives 0.036% (n = 360,000); in the data active means potentiation above about 30%; further: 0% is about no effect
The depositor's hits bear a star; ? = inconclusive; · = no result given. Rows were chosen to be rich in hits. Some 6.1% of all compounds tested hit in one or more screens of this group.

SMILES	D1 agonist	D3 antag	D1 antag	D3 ag	D1 potentiator
C=CCc1ccc(OCCN2CCc3ccccc3C2)c(OC)c1	2	-75*	-16	-16	-4
Cc1cccc(/C=N/NC(=O)c2cccc(Cl)c2)n1	2	?	5	0	2
COC(=O)c1ccc(NC(=O)C[n+]2ccccc2C)cc1	4	-59*	1	-5	-1
CCOC(=O)CSC1=C(C#N)C(=O)NC(c2ccc(OC)c(OC)c2)S1 (configuration not stated)	3	-67*	7	-1	-5
COc1ccc(C)cc1NS(=O)(=O)c1ccc2c(c1)CCCN2C(C)=O	5	·	-17	-3	-2
O=C(CCCN1C(=O)CCC1=O)Nc1ccccc1F	2	14	13	-11	-6
CC[C@H]1OC(=O)[C@H](C)[C@@H](O[C@H]2C[C@@](C)(OC)[C@@H](O)[C@H](C)O2)[C@H](C)[C@@H](O[C@@H]2O[C@H](C)C[C@H](N(C)C)[C@H]2O)[C@](C)(O)C[C@@H](C)/C(=N\OCOCCOC)[C@H](C)[C@@H](O)[C@]1(C)O	·	·	·	5	·
CC(Sc1nnnn1C1CC1)C(=O)N1CC(=O)Nc2ccccc21 (configuration not stated)	1	33	-32*	8	-3
COc1cnc(-c2ccccn2)nc1Oc1ccccc1	1	-1	8	-8	6
COc1ccc(N(CC(=O)NCCc2ccccc2)S(=O)(=O)c2ccc(OC)c(OC)c2)cc1	7	·	-12	5	-1
O=C(Cn1ncc2c3ccccc3n(Cc3cccc(Cl)c3)c2c1=O)NCc1cccs1	14	·	-11	1	-3
CCC1Nc2ncnc(N3CCOCC3)c2N(Cc2ccc(C)cc2)C1=O (configuration not stated)	2	-2	-18	6	3
Cc1ccc(NC(=O)CSC2=C(C#N)C(c3ccco3)C3=C(CC(C)(C)CC3=O)N2)cc1 (configuration not stated)	5	0	-3	-2	-1
COc1cccc(-c2nc3c(c(=O)[nH]c(=O)n3Cc3ccccc3)n2CCO)c1OC(F)F	5	-3	-43*	0	-3
CC(O)CNc1nc2sc3c(c2c(=O)n1CCc1ccccc1)CCCCC3 (configuration not stated)	1	7	-23	-7	-7
COc1cccc(N2C(=O)CSC23C(=O)N(CC(=O)Nc2cc(C)ccc2C)c2ccccc23)c1 (configuration not stated)	2	·	-25	5	1
O=[N+]([O-])c1ccc(O)c2ncccc12	0	-68*	4	-30	2
O=C1C2CCCCN2C(=O)N1CCCCN1CCN(c2cccc(Cl)c2)CC1 (configuration not stated)	2	-60*	-39*	1	-22
CCOC(=O)c1[nH]c(C)c(CCC(=O)Nc2ccc(N(CC)CC)cc2C)c1C	1	·	-1	-6	-3
O=[S+]([O-])(c1ccc2c(c1)OCCO2)N1CCN([S+](=O)([O-])c2c(O)cc(F)cc2F)CC1	-1	·	-48*	·	-10
CCCCCCc1cc2cc(-c3nnc(-c4ccc(C)cc4)o3)c(=O)oc2cc1O	221*	·	23	10	4
Cc1ccc(/C=C/C(=O)OCC(=O)Nc2ccccc2Sc2ccccc2)cc1	32*	-3	-11	-11	-3
COc1ccc(C(=O)N2CCCCCC2)cc1OC1CCN(C(C)=O)CC1	4	1	-67*	10	-11
O=S(=O)(Nc1nc2ccccc2nc1Nc1ccccc1Br)c1ccccc1	12	·	12	-6	-2
CCN(CC)S(=O)(=O)c1cc(C)ccc1SC	0	15	-38*	13	5
SMILES	D1 agonist	D3 antag	D1 antag	D3 ag	D1 potentiator
Cc1oc(-c2ccc(Cl)cc2)[n+]([O-])c1C	0	-67*	-10	-2	2
CCC(CC)c1nn2c(=O)cc(COc3ccc(NC(=O)c4cccc(C)c4)cc3)nc2s1	4	·	0	6	-4
Nc1nc(Nc2cccc(F)c2)nc(N2CCOCC2)c1[N+](=O)[O-]	1	-16	1	-10	-1
O=C(O)CCN1C(=O)C2C3c4ccccc4C(c4ccccc43)C2C1=O (configuration not stated)	5	8	9	7	-7
FC(F)(F)c1ccc(Cl)c(NC(=S)N/N=C/c2ccccc2Cl)c1	1	-66*	-9	-1	-5
NC(=O)c1cccc(-c2ccnc3c2CC(C(=O)NCCc2ccccc2)O3)c1 (configuration not stated)	·	2	·	-1	·
O=C(COc1ccc(Cl)cc1)NCCc1csc(-c2cccc(F)c2)n1	3	·	10	-8	-4
O=C1C(Cl)=C(NCCc2ccccc2)C(=O)N1CCc1ccccc1	0	-8	3	0	0
O=C(NNC(=O)c1ccccc1O)c1ccc(Cl)c(S(=O)(=O)N2CCc3ccccc32)c1	9	0	-33*	21	1
NC(=O)c1ccccc1N/C=C/C(=O)c1ccc(Cl)cc1	2	-12	-23	-11	-9
O=C(Cn1c(-c2cccs2)cc2ccccc21)N1CCN(c2ccc(F)cc2)CC1	0	·	12	7	4
COc1ccccc1CNC(=O)CN1C(=O)NC2(CCCc3ccccc32)C1=O (configuration not stated)	2	-3	-38*	-3	-11
CCC(=O)OCCNc1cc(Sc2nc3ccccc3[nH]2)c2nonc2c1[N+](=O)[O-]	0	-116*	-9	-6	-8
CS(=O)(=O)N(CC(=O)N1CCN(Cc2ccccc2)CC1)c1ccccc1F	3	-22	2	-7	3
Cc1ccc(OCC(O)Cn2c(=N)n(Cc3ccccc3)c3ccccc32)cc1 (configuration not stated)	10	2	-5	2	-5
CC(C)CN(CCCNC(=O)Cn1ncc2c3ccccc3n(C)c2c1=O)CC(C)C	-3	·	-3	6	-2
CCc1ccc2oc(C(=O)N3CCN(c4ccccc4OC)CC3)cc(=O)c2c1	0	5	8	-1	-4
CCOC(=O)c1sc2nc(C)nc(Nc3ccc(OC)cc3)c2c1C	2	13	-30*	6	-1
CCc1cccc(OCC(=O)Nc2ccc(S(=O)(=O)Nc3ncccn3)cc2)c1	1	·	4	1	2
CCCCNC(=O)C1CCC(Cn2c(=O)c3sccc3n(Cc3ccccc3)c2=O)CC1 (configuration not stated)	-1	·	8	5	-1
COc1ccccc1Cn1c(/C=C/c2ccccc2)nc2ccccc21	10	-4	-31*	-5	-5
COc1ccc(CCNC(=O)c2c(C)nn(-c3ccc(F)cc3)c2-n2cccc2)c(OC)c1OC	4	·	-2	8	-1
Cc1cccc(-c2noc(-c3ccccc3OCC(=O)Nc3ccccc3[N+](=O)[O-])n2)c1	2	·	5	-1	-3
COc1cc(/C=C2\Oc3cc(O)ccc3C2=O)ccc1O	63*	0	7	-4	-6
O=C(CN1C(=O)COc2ccc(S(=O)(=O)N3CCOCC3)cc21)N1CCN(c2ccc(F)cc2)CC1	-2	·	-27	0	-2
